Measurements from PubChem BioAssay (Tox21).
Records with an inconclusive call do not appear. Active and inactive are the calls of the source. Unless noted, the call rests on the fitted dose curve; in most records, active means well fitted curve in the direction sought with a large enough effect in the repeat runs; inconclusive means weak or mixed curves; inactive means no such curve, though single readings can be large; an effect the other way counts as inactive or inconclusive.

What was measured:
[1] = molecular target: Luciferin 4-monooxygenase (Photinus pyralis) (UniProt P08659); assay: qHTS assay to identify small molecule inhibitors of firefly luciferase (AID 1224835); further: nearly all actives have a fitted effect of over 25% in size; further: potency means the concentration at half of the fitted maximal effect
Sequence of Luciferin 4-monooxygenase (Photinus pyralis) (P08659 whole entry, looked up): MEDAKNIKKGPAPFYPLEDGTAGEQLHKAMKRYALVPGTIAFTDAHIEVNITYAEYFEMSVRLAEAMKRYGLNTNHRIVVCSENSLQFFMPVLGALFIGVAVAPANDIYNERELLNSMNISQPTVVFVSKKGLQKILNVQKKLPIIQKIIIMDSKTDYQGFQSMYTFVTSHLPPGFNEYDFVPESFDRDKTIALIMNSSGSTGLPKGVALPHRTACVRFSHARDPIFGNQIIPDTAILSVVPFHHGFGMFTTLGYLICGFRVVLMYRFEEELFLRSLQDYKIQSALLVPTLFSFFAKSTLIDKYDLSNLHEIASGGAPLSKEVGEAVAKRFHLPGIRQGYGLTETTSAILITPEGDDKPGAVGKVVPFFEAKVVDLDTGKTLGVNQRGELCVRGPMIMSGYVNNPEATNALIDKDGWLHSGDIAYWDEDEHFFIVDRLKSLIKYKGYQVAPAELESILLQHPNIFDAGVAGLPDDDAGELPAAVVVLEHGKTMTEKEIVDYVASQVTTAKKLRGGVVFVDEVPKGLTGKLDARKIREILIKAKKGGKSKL
In short: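 Biochemical qHTS: compounds run as interplate titrations against purified firefly enzyme, with D-luciferin and ATP each at its KM concentration. Light output recorded by CCD imaging.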

[2] = qHTS assay to identify small molecule agonists of the constitutive androstane receptor (CAR) signaling pathway - cell viability counter screen (AID 1224836); further: nearly all actives have a fitted effect of over 45% in size
In short: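 HepG2-CYP2B6-hCAR, 2500 cells/well, 4 h pre-incubation; cpd 15 conc + PK11195 0.75 uM final; 23 h, 37 C/5% CO2; CellTiter-Fluor, fluorescence.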

[3] = qHTS assay to identify small molecule antagonists of the constitutive androstane receptor (CAR) signaling pathway - cell viability counter screen (AID 1224837); further: nearly all actives have a fitted effect of over 45% in size
In short: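 Counter screen run in HepG2-CYP2B6-hCAR cells: 4 hr settle, compound titration (15 concentrations) with 50 nM CITCO, 23 hr at 37 C/5% CO2, CellTiter-Fluor fluorescence.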

[4] = molecular target: Nuclear receptor subfamily 1 group I member 3 (Homo sapiens) (UniProt Q14994); assay: qHTS assay to identify small molecule antagonists of the constitutive androstane receptor (CAR) signaling pathway (AID 1224838);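 further: HepG2 cells stably expressing hCAR with CYP2B6 luciferase reporter stimulated by CITCO; nearly all actives have a fitted effect of over 40% in size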
Sequence of Nuclear receptor subfamily 1 group I member 3 (Homo sapiens) (Q14994 whole entry, looked up): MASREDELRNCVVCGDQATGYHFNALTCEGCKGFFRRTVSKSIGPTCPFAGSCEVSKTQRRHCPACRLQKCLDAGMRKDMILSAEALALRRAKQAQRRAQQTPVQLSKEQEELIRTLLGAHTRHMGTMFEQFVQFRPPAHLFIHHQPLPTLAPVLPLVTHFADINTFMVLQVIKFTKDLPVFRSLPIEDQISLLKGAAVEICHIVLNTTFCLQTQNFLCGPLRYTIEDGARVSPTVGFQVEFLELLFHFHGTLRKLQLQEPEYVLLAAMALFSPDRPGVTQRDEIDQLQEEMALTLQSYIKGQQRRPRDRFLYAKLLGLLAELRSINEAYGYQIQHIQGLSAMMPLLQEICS
In short: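 Cell line: HepG2 double-stable for hCAR and CYP2B6-2.2kb reporter. Agonist: CITCO, 50 nM final. Compounds: 15 concentrations, 24 h, 37 C. Detection: ONE-Glo luminescence.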

[5] = molecular target: Nuclear receptor subfamily 1 group I member 3 (Homo sapiens) (UniProt Q14994); assay: qHTS assay to identify small molecule agonists of the constitutive androstane receptor (CAR) signaling pathway (AID 1224839); further: nearly all actives have a fitted effect of over 15% in size; further: potency means the concentration at half of the fitted maximal effect;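 on activation: HepG2 cells stably carrying human CAR and a CYP2B6 luciferase reporter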
In short: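 HepG2-CYP2B6-hCAR cells, 2500/well, 4 h pre-incubation; compounds 15 conc.; PK11195 0.75 uM final; 24 h, 37 C/5% CO2; ONE-Glo luciferase read.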

[6] = qHTS assay to identify small molecule antagonists of the estrogen related receptor signaling pathway with the pleiotropic PPARgamma coactivator (PGC) from Tox21 10K library - cell viability counter screen (AID 1224840; active means well fitted cell-killing curve with a large enough effect in the repeat runs, not every such curve was filed as active; further: nearly all actives have a fitted effect of over 40% in size)
In short: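 Following seeding of 2,000 PGC/ERR cells/well and 6 hours' incubation, test compounds were delivered in DMSO. The plates then sat 17.5 hours at 37 C before a fluorogenic live-cell protease reagent (CellTiter-Fluor) was read after 30 min.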

[7] = molecular target: Thyrotropin receptor (Homo sapiens) (UniProt P16473); assay: qHTS assay to identify small molecule agonists of the thyroid stimulating hormone receptor (TSHR) signaling pathway (AID 1224843; calls by dose curve; further: nearly all actives have a fitted effect of over 45% in size)
Sequence of Thyrotropin receptor (Homo sapiens) (P16473 whole entry, looked up): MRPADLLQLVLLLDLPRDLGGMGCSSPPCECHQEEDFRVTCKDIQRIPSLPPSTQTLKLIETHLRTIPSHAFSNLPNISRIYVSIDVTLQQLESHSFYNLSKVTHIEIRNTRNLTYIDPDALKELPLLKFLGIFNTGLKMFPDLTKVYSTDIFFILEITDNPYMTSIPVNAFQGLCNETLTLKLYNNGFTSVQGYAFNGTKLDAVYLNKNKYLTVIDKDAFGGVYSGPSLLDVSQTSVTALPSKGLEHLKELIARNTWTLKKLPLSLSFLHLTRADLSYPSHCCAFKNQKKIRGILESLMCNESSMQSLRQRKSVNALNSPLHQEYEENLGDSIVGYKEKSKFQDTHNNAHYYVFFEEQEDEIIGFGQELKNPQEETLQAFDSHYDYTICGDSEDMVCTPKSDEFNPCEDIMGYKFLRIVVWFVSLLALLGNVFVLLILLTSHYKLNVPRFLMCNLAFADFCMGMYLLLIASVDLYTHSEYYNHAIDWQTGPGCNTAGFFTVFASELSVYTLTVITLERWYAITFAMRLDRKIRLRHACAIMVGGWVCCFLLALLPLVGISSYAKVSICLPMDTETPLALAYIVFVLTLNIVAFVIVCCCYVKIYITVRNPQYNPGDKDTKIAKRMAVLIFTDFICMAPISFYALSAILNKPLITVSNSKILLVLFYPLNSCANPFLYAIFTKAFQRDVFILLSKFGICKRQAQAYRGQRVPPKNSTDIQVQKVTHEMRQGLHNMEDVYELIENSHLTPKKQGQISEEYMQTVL
In short: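 TSHR-HEK293 cells in agonist mode, 30 min room-temperature step, then cAMP measured by competitive HTRF (cAMP-d2 with anti-cAMP cryptate) after 1 h at room temperature. Tested at 15 concentrations in triplicate.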

[8] = qHTS assay to identify small molecule agonists of the hypoxia (HIF-1) signaling pathway - cell viability counter screen (AID 1224844; calls by dose curve; further: nearly all actives have a fitted effect of over 50% in size)
In short: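 Cells (HRE-bla ME-180, 2,000 per well) sat 5 hrs at 37C, got compound for 17 hrs, were read for CCF4-AM FRET, and were finally lysed with CellTiter-Glo for a 30 min room-temperature luminescence read.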

[9] = qHTS assay to identify small molecule agonists of H2AX (AID 1224845; active means well fitted activation curve with a large enough effect in the signal ratio in the repeat runs, not every such curve was filed as active; the % refers to the signal ratio)
In short: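 Wild-type CHO-K1 cells, plated overnight, exposed 3hr at 37C to 15 concentrations (0.76% DMSO final). Lysed, then HTRF anti-pH2AX (S139) cryptate and anti-H2AX-d2 antibodies, 24 hr room temperature; 665/620 nm emission read.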

[10] = qHTS assay to identify small molecule agonists of the hypoxia (HIF-1) signaling pathway (AID 1224846; active means well fitted activation curve with a large enough effect in the signal ratio in the repeat runs, not every such curve was filed as active; the % refers to the signal ratio)
In short: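 A low-serum medium (0.5% dialyzed FBS) holding 2,000 HRE-bla ME-180 cells per well is preincubated for 5 hrs, dosed with compounds by pintool, and kept a further 17 hrs at 37C, 5% CO2 before CCF4-AM FRET detection of beta-lactamase.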

[11] = qHTS assay to identify small molecule agonists of H2AX - cell viability counter screen (AID 1224847; calls by dose curve; further: nearly all actives have a fitted effect of over 30% in size; further: potency means the concentration at half of the fitted maximal effect; on activity change, negative = cytotoxicity: top concentration of the series differs between compounds)
In short: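 Cells plated first: CHO-K1, 1000 per well in 10% FBS medium, incubated overnight at 37C. Then 15-point compound titration added (final DMSO 0.76%) for 3 hr. Finally CellTiter-Glo added and luminescence read.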

[12] = qHTS RealTime-Glo MT Cell Viability Assay in HepG2 cells - 24 hour (AID 1224867); further: nearly all actives have a fitted effect of over 50% in size
In short: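 Cell number in HepG2 cultures estimated from NanoLuc luminescence generated by metabolic reduction of a prosubstrate by living cells. The homogeneous, nonlytic format allowed repeated reads at 0, 8, 16, 24, 32 and 40 h of compound exposure.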

[13] = qHTS RealTime-Glo MT Cell Viability Assay in HEK293 cells - 32 hour (AID 1224868); further: nearly all actives have a fitted effect of over 50% in size; further: potency means the concentration at half of the fitted maximal effect; on activity change, negative = cytotoxic: top concentration of the series differs between compounds
In short: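 Homogeneous bioluminescent viability format in HEK293 cells (600 cells/well). Following 5 h at 37 C/5% CO2, 23 nL compound was pintooled; the signal was measured repeatedly during 40 h incubation.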

[14] = A CellTox Green Cytotoxicity Assay to monitor cytotoxicity in HEK293 cells - 0 hour (AID 1224869); further: nearly all actives have a fitted effect of over 50% in size
In short: (§1)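 Fluorescence intensity, read at 0, 8, 16, 24, 32 and 40 h of compound treatment, reflected dye binding to DNA of dead HEK293 cells; compounds (23 nL, DMSO) were added 5 h after plating cells with reagent.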

[15] = qHTS RealTime-Glo MT Cell Viability Assay in HepG2 cells - 40 hour (AID 1224870); further: nearly all actives have a fitted effect of over 50% in size
In short: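 HepG2 cells (600/well) mixed with RealTime-Glo MT reagent, settled 5 h at 37 C/5% CO2 before compound addition. Nonlytic NanoLuc luminescence from viable-cell prosubstrate reduction read repeatedly during 40 h treatment at 37 C.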

[16] = qHTS assay to identify small molecule agonists of the estrogen related receptor signaling pathway with the pleiotropic PPARgamma coactivator (PGC) from Tox21 10K library (AID 1224842); further: nearly all actives have a fitted effect of over 15% in size
In short: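 PGC/ERR reporter cell line, 2,000 cells per well, incubated 6 h at 37 C before 23 nL compound in DMSO was added. After 18 h at 37 C, One-Glo luminescence read following 30 min at room temperature.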

[17] = qHTS assay to identify small molecule antagonists of the estrogen related receptor (ERR) signaling pathway from Tox21 library (AID 1224848); further: nearly all actives have a fitted effect of over 50% in size; further: potency means the concentration at half of the fitted maximal effect
In short: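 ERR reporter cell line (from NTP) seeded 2,000 cells/well, rested 6 h at 37 C/5% CO2, then pin-dosed with compounds in DMSO. After 18 h at 37 C, ONE-Glo added; luminescence read after 30 min at room temperature.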

[18] = qHTS assay to identify small molecule agonists of the estrogen related receptor (ERR) signaling pathway from Tox21 library (AID 1224849; calls by dose curve; further: nearly all actives have a fitted effect of over 15% in size); settings: ERR reporter cell line, ONE-Glo luciferase, 18 h
In short: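 Screening used an NTP-provided ERR luciferase cell line. Compounds in DMSO were added 6 h after seeding and left 18 h at 37 C before a 30 min ONE-Glo step and luminescence reading.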

[19] = A CellTox Green Cytotoxicity Assay to monitor cytotoxicity in HEK293 cells - 40 hour (AID 1224871); further: nearly all actives have a fitted effect of over 45% in size; further: potency means the concentration at half of the fitted maximal effect
In short: as §1
On the % scale 0 is the no-effect control and ±100 the full control effect.

CCCCC(CC)COC(=O)CCCCC(=O)OCc1ccccc1 (stereo unspecified)
inactive: Potency [1] | Potency [2] | Potency [3] | Potency [4] | Potency [5] | Potency [6] | Potency [7] | Potency [8] | Potency [9] | Potency [10] | Potency [11] | Potency [12] | Potency [13] | Potency [14] | Potency [15]

Clc1ccnc(Cl)n1
inactive: Potency [1] | Potency [2] | Potency [3] | Potency [4] | Potency [5] | Potency [6] | Potency [16] | Potency [9] | Potency [11] | Potency [17] | activity change, positive = activation ([18]; at 92.4 µM (top of the series)) -1.53% | Potency [12] | Potency [13] | Potency [15] | Potency [19]

CC[C@H](C)COC(=O)/C=C/c1ccc(N=Cc2ccc(OC)cc2)cc1
inactive: Potency [2] | Potency [3] | Potency [4] | Potency [6] | Potency [7] | Potency [8] | Potency [9] | Potency [10] | Potency [12] | Potency [14] | Potency [15]
active: Potency [1] 4.47 µM | Potency [5] 24.3 µM | Potency [11] 89.7 µM | Potency [13] 21.8 µM | Potency [19] 48.9 µM

CCC(=O)OC(=O)CC
inactive: Potency [1] | Potency [2] | Potency [3] | Potency [4] | Potency [5] | Potency [6] | Potency [7] | Potency [8] | Potency [9] | Potency [10] | Potency [11] | Potency [12] | Potency [13] | Potency [14] | Potency [15] | Potency [19]

COC1=C(OC)C(=O)C(CCCCCCCCCCO)=C(C)C1=O
inactive: Potency [1] | Potency [2] | Potency [3] | Potency [4] | Potency [5] | Potency [6] | Potency [16] | activity change, positive = activation ([18]; at 42.5 µM (top of the series)) -46.7% | Potency [12] | Potency [14] | Potency [15]
active: Potency [17] 18.8 µM

CCc1cccc(CC)c1NC(=O)CN(CC(=O)O)CC(=O)O
inactive: Potency [1] | Potency [2] | Potency [3] | Potency [4] | Potency [5] | Potency [6] | Potency [7] | Potency [8] | Potency [9] | Potency [10] | Potency [12] | Potency [13] | Potency [14] | Potency [15] | Potency [19]

C[C@H]1NCc2cc(-c3ccc4c(=O)c(C(=O)O)cn(C5CC5)c4c3OC(F)F)ccc21
inactive: activity change, negative = inhibition [1] -0.0227% [at 23.6 µM] | viability change, negative = cytotoxic [2] 8.47% [at 19 µM] | activity change, negative = cytotoxicity [3] -0.799% [at 19 µM] | activity, negative = inhibition [4] 10.2% [at 19 µM] | activation [5] -2.33% [at 19 µM] | viability change, negative = cytotoxic [6] 5.39% [at 19 µM] | activation [7] 2.59% [at 19 µM] | activity change, negative = cytotoxicity [8] 6.72% [at 15.8 µM] | activation (H2AX phosphorylation) [9] 4.25% [at 31.6 µM] | activation [10] 0.068% [at 15.8 µM] | activity change, negative = cytotoxicity [11] 0.563% [at 31.6 µM] | activity change, negative = cytotoxicity [12] -15.8% [at 15.8 µM] | activity change, negative = cytotoxic [13] -6.15% [at 15.8 µM] | cytotoxicity [14] 0.0457% [at 15.8 µM] | activity change, negative = cytotoxic [15] -10.9% [at 15.8 µM] | cytotoxicity increase [19] -4.15% [at 15.8 µM]

FC(F)(F)c1cccc(Cl)c1
inactive: Potency [1] | Potency [2] | Potency [3] | Potency [4] | Potency [5] | Potency [6] | Potency [7] | Potency [8] | Potency [9] | Potency [10] | Potency [11] | Potency [12] | Potency [13] | Potency [14] | Potency [15] | Potency [19]
